These results are taken from PubChem BioAssay AID720517 (National Center for Advancing Translational Sciences (NCATS), 2013).

A short description of the test: qHTS for Inhibitors of Cell Surface uPA Generation: FP59 Counterscreen for Cherry-picked Compounds.

Records with an inconclusive call do not appear. Entries that show only a call come without a potency. Calls of active or inactive are those of the source. Calls come from the whole dose curve; as a rule, active = well fitted activation curve with a large enough effect; inconclusive = small, poorly fitted or top-dose-only effect; inactive = flat fitted curve, though single readings scatter.
Potency is the fitted concentration of half-maximal effect.

In the case of `O=C1OCC/C1=C\c1ccc(O)cc1`, the Potency entry is “inactive”. Turning to `COc1ccccc1N1CCN(C2CC(=O)N(c3ccccc3)C2=O)CC1` (stereo not given), the Potency entry was “inactive”. With `COc1ccc(OC)c(S(=O)(=O)N2CCN(Cc3ccccc3)CC2)c1`, the Potency entry is “inactive”. Regarding `Cc1ccc(NC(=O)C(C)S)cc1` (stereo not given), the Potency result is “inactive”. Under `O=C(NC(=O)c1ccccc1)Nc1cccc(S(=O)(=O)N2CCCCC2)c1` stands “inactive”.

For the compound `CCOC(=O)Cn1c(=O)cc(C)c2cccc(C)c21`, the Potency entry was “inactive”.

As for `O=C(c1cccc(F)c1)N1CCN(Cc2cccc(Br)c2)CC1`, the Potency result was “inactive”.

Consider `COc1ccc(S(=O)(=O)N2CCOCC2)cc1NC(=O)CN1C(=O)NC2(CCCC2)C1=O`, for which the Potency result was “inactive”. Take `COc1cc(NS(=O)(=O)c2ccc(NC(=S)NC(=O)COc3ccccc3OC)cc2)nc(OC)n1`: the Potency result is “inactive”. Under `O=S(=O)(NCCc1ccccc1F)c1cccc(S(=O)(=O)N2CCOCC2)c1` stands “inactive”; under `CCOc1ccc(NS(=O)(=O)c2ccc(C(=O)N3CCC3)cc2)cc1`, “inactive”; under `COc1ccc(CC(=O)OCC(=O)NNC(=O)c2ccccc2)cc1`, “inactive”. For `CN(C)S(=O)(=O)c1ccc(NC(=O)COC(=O)CC2CC3CCC2C3)cc1` (stereo not given), the Potency entry was “inactive”. Take `CCCNC(=O)COc1coc(CN2CCN(c3ccccc3OC)CC2)cc1=O`: the Potency result was “inactive”. Turning to `Fc1ccc(CNc2ccccn2)cc1`, the Potency result is “inactive”. As for `CC(C)(O)C#Cc1ccc(C(=O)N2CCCC(CCC(=O)NCc3ccccc3F)C2)cc1` (stereo not given), the Potency entry was “inactive”. To `O=C(NNC(=O)c1cccc(-n2cccc2)c1)c1ccc(F)cc1` belongs “inactive”; to `CC(C)(C)OC(=O)N(Cc1ccccc1)Cc1ccccc1OCc1cccc(NC(=O)C2CC2)c1`, “inactive”. As for `OC(COc1ccc(Br)cc1)CN1CCN(c2ccccc2)CC1` (stereo not given), the Potency result was “inactive”. Regarding `COc1ccc(Cc2nnc(NC(=O)Nc3ccc(F)cc3)s2)cc1`, the Potency result was “inactive”. To `COc1ccccc1CNC(=O)CCn1c(=O)oc2ccccc21` belongs “inactive”; to `COC(=O)CSc1nc(N2CCOCC2)c2c(c1C#N)CCCC2`, “inactive”; to `CN(C)C(=O)NC(NC(=S)Nc1ccccc1)C(Cl)(Cl)Cl` (stereo not given), “inactive”. In the case of `CCc1nnc(NC(=O)CSc2nnnn2-c2cccc(C(C)=O)c2)s1`, the Potency entry is “inactive”. Consider `COc1cc(C(=O)Nc2nnc(C)s2)cc(OC)c1OC`, for which the Potency entry was “inactive”. Take `COc1ccc(/C=N/NC(=O)COc2ccc3ccccc3c2)c(C(=O)O)c1OC`: the Potency entry is “inactive”. Regarding `CCN(CC)CC(=O)Nc1sc2c(c1C(=O)c1ccccc1OC)CCC2`, the Potency was 16.5 µM (active). `Cc1ccc(S(=O)(=O)NCC(=O)N/N=C/c2ccc(Cl)cc2)cc1`: the Potency entry was “inactive”. Turning to `C=CCOC(=O)C1=C[C@H](c2ccc(C(F)(F)F)cc2)[C@@H](CCCO)[C@H](OCC)O1`, the Potency entry was “inactive”. For the compound `CCC(C)NC(=O)c1ccc2nc(-c3ccc(OC)c(OC)c3)c(-c3ccc(OC)c(OC)c3)nc2c1` (stereo not given), the Potency entry was “inactive”. On to `COc1ccc2nc3c(cc2c1)c(NC(=O)C1CCCO1)nn3CC(C)C` (stereo not given), for which the Potency entry is “inactive”. With `COc1ccc(C(C)=O)cc1CSC(=N)N`, the Potency result was “inactive”. For `Cc1nn(CC(=O)OCC(=O)NC(C)c2ccccc2)c(C)c1[N+](=O)[O-]` (stereo not given), the Potency entry is “inactive”. For the compound `COc1ccc2[nH]cc(S(=O)(=O)c3ccc(C(C)C)cc3)c(=O)c2c1`, the Potency result is “inactive”. In the case of `COc1ccc2c(ccn2S(=O)(=O)c2ccccc2)c1`, the Potency entry is “inactive”. To `C=CCn1c(=O)c(C(=O)NCCc2ccc(Cl)cc2)c(O)c2cc(OC)c(OC)cc21` belongs “inactive”; to `CN(Cc1ccc(C(C)(C)C)cc1)C(=O)Cc1ccc(S(=O)(=O)N2CCOCC2)s1`, “inactive”.

`CCOC(=O)c1c(C)oc2ccc(OC(=O)COc3c(F)c(F)c(F)c(F)c3F)cc12`: the Potency entry is “inactive”. Turning to `CC(NC(=O)NC1CCCCC1)C(c1cccs1)N1CCN(C)CC1` (stereo not given), the Potency entry was “inactive”. For `CCOC(=O)C1CCN(CC(=O)Nc2cc(C)nn2-c2nc3ccccc3s2)CC1`, the Potency entry was “inactive”. To `C=CS(=O)(=O)c1ccc(Oc2ccc(S(=O)(=O)C=C)cc2)cc1` belongs 52.1 µM (active).

On to `COC(=O)CCSCC(=O)N1N=C(c2ccc(OC)cc2)CC1c1cccc(OC)c1OC` (stereo not given), for which the Potency entry was “inactive”.

With `Cc1cc(SCc2ccc(Cl)cc2)nc(=O)[nH]1`, the Potency entry is “inactive”.

Turning to `COC(=O)c1ccc(N2CCN(c3ccccc3)CC2)c(NC(=O)C2CC2)c1`, the Potency entry was “inactive”. With `N/C(=N/OC(=O)c1ccccc1F)c1nonc1N`, the Potency result was “inactive”. In the case of `COc1ccc(C2NC(=O)CCC2[N+](=O)[O-])c(OC)c1OC` (stereo not given), the Potency result was “inactive”. Under `C/C(=N\NC(=S)NC(C)C)c1ccc(Cl)s1` stands “inactive”; under `CSCC[C@H](NC(=O)[C@H](Cc1ccccc1)n1c(=O)[nH]c2ccccc2c1=O)C(=O)N1CCC[C@@H]1C(=O)O`, “inactive”. As to `Cc1ccc(OCc2cc(C(=O)N(C)Cc3cc(C4CC4)n[nH]3)no2)cc1C`, the Potency result was “inactive”. In the case of `COc1ccc(C(=O)NNC(=O)Cc2ccc(Cl)cc2)cc1`, the Potency result was “inactive”.

For the compound `CC(=O)c1cccc(NC(=O)N2C3CCC2CC(O)(c2cccnc2)C3)c1` (stereo not given), the Potency result is “inactive”. On to `O=C1C=CC(O)(c2cc(=O)c3c(O)cc(O)cc3o2)C=C1`, for which the Potency is 14.7 µM (active). To `CS(=O)(=O)c1ccc(Cl)c(NC(=O)COC(=O)CNC(=O)c2cccs2)c1` belongs “inactive”; to `Cc1oc(-c2ccccc2F)nc1CS(=O)CC(=O)NCc1ccc(F)cc1` (stereo not given), “inactive”.

In the case of `CCSC1=NCCN1S(=O)(=O)c1ccc(Cl)cc1`, the Potency result was “inactive”.

Consider `COc1ccccc1CNC(=O)CCCn1nc(C)c2c(C)n(-c3ccccc3)nc2c1=O`, for which the Potency result is “inactive”.

In the case of `COc1ccc(CCNC(=O)Cn2cccc2C(=O)c2ccccc2)c(OC)c1`, the Potency result was “inactive”. Under `Cc1c([N+](=O)[O-])c2ccc(O)cc2n1-c1ccccc1` stands “inactive”; under `Cc1[nH]c2ccccc2c1C(=O)C(C)OC(=O)c1ccccc1NCCO` (stereo not given), “inactive”; under `Cc1nc([N+](=O)[O-])cn1CCCCN1C(=O)c2ccccc2C1=O`, “inactive”. In the case of `CC(=O)n1cc(/C=N/NC(=O)c2ccc([N+](=O)[O-])cc2)c2ccccc21`, the Potency result was “inactive”. Under `NC(=O)CC(NC(=O)Cc1cccc2ccccc12)c1ccc(N2CCC(Cc3ccccc3)CC2)c([N+](=O)[O-])c1` (stereo not given) stands “inactive”; under `O=C(c1cc(COc2c(F)cccc2F)on1)N1CCc2ccccc2C1`, “inactive”. To `O=C(COC(=O)c1cc([N+](=O)[O-])ccc1NCCO)NCc1cccs1` belongs “inactive”; to `O=C(Nc1ccc2c(c1)CCC2)Nc1ccc2c(c1)OCO2`, “inactive”; to `O=C(CNC(=O)c1ccc(Br)o1)NNC(=O)c1ccccc1`, “inactive”. On to `CN(C(=O)CCn1c(=S)oc2ccccc21)c1ccc(F)cc1`, for which the Potency result is “inactive”. Under `CC(=O)c1ccc(N2CCN(C(=S)NCc3ccco3)CC2)cc1` stands “inactive”; under `Cc1cc2[nH]c(=O)c(=O)[nH]c2cc1S(=O)(=O)NC1CCC(C)CC1` (stereo not given), “inactive”; under `COc1ccc(CC(=O)Nc2nc(C)cs2)cc1OC`, “inactive”. In the case of `COc1ccc(NC(=O)CCNS(=O)(=O)c2ccccc2F)cc1S(=O)(=O)N1CCOCC1`, the Potency result is “inactive”.

Regarding `CCOC(=O)c1ccccc1N=Cc1c(O)c2ccccc2oc1=O`, the Potency entry was “inactive”. `O=C1NC(CCc2ccccc2)C(=O)N1Cc1ccccc1Cl` (stereo not given): the Potency result is “inactive”.

Take `COc1ccc(-c2cc(-c3ccccc3)nc3ncnn23)cc1`: the Potency result was “inactive”. In the case of `CC(C)CNC(=O)COC(=O)CCC(=O)c1cccs1`, the Potency entry is “inactive”. In the case of `COc1ccccc1NC(=O)Cn1nnc(-c2ccccc2NC(=O)c2cc3ccccc3oc2=O)n1`, the Potency result was “inactive”.

Take `Cc1cccc(C(=O)NC2CCN(CC(=O)N3CCOCC3)CC2)c1`: the Potency entry was “inactive”. Regarding `CC(C)c1ccc(NC(=O)COc2ccc(S(=O)(=O)N3CCOCC3)cc2)cc1`, the Potency result was “inactive”. As for `Cc1nc2ccc(Br)cn2c1C(=O)N/N=C\c1ccccc1Cl`, the Potency entry was “inactive”.

On to `CCN(C1CCS(=O)(=O)C1)S(=O)(=O)c1ccc2ccccc2c1` (stereo not given), for which the Potency result was “inactive”.

Regarding `COC(=O)c1ccc(CN2CCCC(CNC(=O)Cc3ccc(OC)cc3)C2)cc1` (stereo not given), the Potency entry is “inactive”. To `COC(=O)c1ccccc1NC(=O)Nc1nnc(N2CCCCC2C)s1` (stereo not given) belongs “inactive”; to `COc1ccc(CCNC(=O)CSc2nc(N)c3c(C)c(C)oc3n2)cc1OC`, “inactive”.

On to `O=C(Nc1cccc(C2=NCCN2)c1)Nc1cccc(C2=NCCN2)c1`, for which the Potency result was “inactive”. For `Cc1ccc(NC(=O)CS(=O)Cc2nc(-c3ccc(C)cc3)oc2C)cc1` (stereo not given), the Potency result is “inactive”. With `C#CCOCCOCCOCCNc1nc(N2CCOCC2)nc(N2CCN(C(=O)[C@H](CCC(=O)O)n3cc([C@@H](N)CCCCN)nn3)CC2)n1`, the Potency result is “inactive”. For the compound `CCOC(=O)c1c(NC(=O)CC2SC(N)=NC2=O)sc2c1CCC(C)C2` (stereo not given), the Potency result was “inactive”. Turning to `O=C(NC(=S)Nc1c(F)cc(F)cc1Br)c1ccc2c(c1)OCCO2`, the Potency result was “inactive”.

Take `CC(C)N1CCc2c(sc(NC(=O)Cc3ccccc3)c2C(N)=O)C1`: the Potency result was “inactive”. Under `CN(C)c1cccc(Oc2nc3c(c(=O)n(C)c(=O)n3C)n2C)c1` stands “inactive”. Take `COc1ccccc1-c1ccc(SCC(=O)NCCc2ccccc2)nn1`: the Potency entry was “inactive”. As for `CN(C)c1ccc(S(=O)(=O)N2CCC(Cc3ccccc3)CC2)cn1`, the Potency result was “inactive”. Under `O=C(NCc1ccc(F)cc1)c1cc(S(=O)(=O)N2CCCCC2)ccc1N1CCOCC1` stands “inactive”; under `Cc1ccc([C@H]2C(C(=O)O)=CC[C@@H](c3cccc(C)c3)N2S(=O)(=O)c2ccc(C)cc2)cc1`, “inactive”; under `CCCCN(CC)CCNC(=O)c1cc2cc3ccc(Cl)cc3nc2o1`, “inactive”. Turning to `CC(C)NC(=O)NC(=O)CN1C(=O)NC(Cc2c[nH]c3ccccc23)C1=O` (stereo not given), the Potency entry is “inactive”. Turning to `O=C1CC(/C=C/c2ccc(Cl)cc2)=Nc2ccccc2N1`, the Potency entry was “inactive”. As to `O=C(Nn1cnnc1)c1ccc(Cl)cc1`, the Potency result was “inactive”. For the compound `Cc1ccc(S(=O)(=O)N2CCOCC2)cc1NC(=O)CSc1nc(N)cc(N)n1`, the Potency entry is “inactive”. In the case of `Nc1cc(=O)[nH]c(SCC(=O)Nc2cccc([N+](=O)[O-])c2)n1`, the Potency entry was “inactive”. Under `Cc1ccc(N=C2SCCCN2C(=O)c2cccc(N3C(=O)CCC3=O)c2)cc1Cl` stands “inactive”; under `O=C(NC1CC1)C1CCCN(C(=O)NC2CCCCC2)C1` (stereo not given), “inactive”. Consider `Cc1ccc2sc(NNC(=O)c3ccc4c(c3)OCCO4)nc2c1C`, for which the Potency entry is “inactive”.

Turning to `CC1CS(=O)(=O)CCN1N=Cc1ccc([N+](=O)[O-])o1` (stereo not given), the Potency result was “inactive”. Consider `CN(C)c1cccc(C(=O)N(C)C2CCCN(Cc3ccccc3F)C2)c1` (stereo not given), for which the Potency is 52.1 µM (active).
